Among the data in article PMC7862700, “An all-to-all approach to the identification of sequence-specific readers for epigenetic DNA modifications on cytosine” are binding signal values, retold here.

Holding throughout (assay): DAPPL (digital affinity profiling via proximity ligation, sequencing); 10 mM Tris-HCl pH 7.5, 50 mM NaCl, 1 mM DTT, 4% glycerol, room temperature, 30 min; GST-TFs on glutathione beads, 16-mer random dsDNA library, 0.1% formaldehyde crosslink after washing; high values mean tight binding
The target of one experiment is T1, FLI1 (Homo sapiens, UniProt Q01543 1-452).
T1 sequence: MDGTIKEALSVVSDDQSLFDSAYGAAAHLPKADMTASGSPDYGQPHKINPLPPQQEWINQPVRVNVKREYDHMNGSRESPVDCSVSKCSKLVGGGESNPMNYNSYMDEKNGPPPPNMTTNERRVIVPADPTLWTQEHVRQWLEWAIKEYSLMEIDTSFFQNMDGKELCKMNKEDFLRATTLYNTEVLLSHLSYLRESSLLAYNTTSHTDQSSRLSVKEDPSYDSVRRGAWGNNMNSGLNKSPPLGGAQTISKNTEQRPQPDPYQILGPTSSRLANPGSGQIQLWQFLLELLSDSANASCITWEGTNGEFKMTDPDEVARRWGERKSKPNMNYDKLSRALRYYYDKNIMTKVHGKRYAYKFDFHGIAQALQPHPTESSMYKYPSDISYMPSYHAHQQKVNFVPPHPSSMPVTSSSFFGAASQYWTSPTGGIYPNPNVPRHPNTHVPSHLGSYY
The following applies: protein: recombinant; tags: N-terminal GST; dsDNA, one strand shown. In a few lines:
(§1)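 After expression in yeast as GST fusions, human transcription factors were bound to glutathione beads, DNA-barcoded and mixed with a tag-only sample. The pools were incubated with 200 nmole of a 16-mer random double-stranded DNA library in Tris/NaCl/DTT/glycerol buffer (30 min, room temperature), washed and crosslinked with 0.1% formaldehyde. Proximity ligation with BsaI/T4 ligase ran for 1 h at 37 °C, before PCR amplification and sequencing on an Illumina NextSeq500. Binding signal is a hexamer's read frequency for a factor divided by its frequency for the tag-only sample.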

The next experiment has as its target T2, ELK1 (Homo sapiens, UniProt P19419 1-428).
T2 sequence: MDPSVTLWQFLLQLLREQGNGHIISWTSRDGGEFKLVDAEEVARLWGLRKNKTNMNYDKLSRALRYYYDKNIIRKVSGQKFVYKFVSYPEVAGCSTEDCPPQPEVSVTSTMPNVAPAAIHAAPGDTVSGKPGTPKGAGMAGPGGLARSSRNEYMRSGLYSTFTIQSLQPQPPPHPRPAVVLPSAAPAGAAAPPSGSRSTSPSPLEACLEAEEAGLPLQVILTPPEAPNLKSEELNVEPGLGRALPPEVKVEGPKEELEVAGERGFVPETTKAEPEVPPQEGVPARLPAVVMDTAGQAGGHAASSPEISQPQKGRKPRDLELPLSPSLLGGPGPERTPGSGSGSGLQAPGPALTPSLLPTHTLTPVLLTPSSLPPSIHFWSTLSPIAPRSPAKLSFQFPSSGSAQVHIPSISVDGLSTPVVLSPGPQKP
The following applies: protein: recombinant; tags: N-terminal GST; dsDNA, one strand shown. The gist of the method: as §1

Another experiment deals with T3, GABPA (Homo sapiens, UniProt Q06546 1-454).
T3 sequence: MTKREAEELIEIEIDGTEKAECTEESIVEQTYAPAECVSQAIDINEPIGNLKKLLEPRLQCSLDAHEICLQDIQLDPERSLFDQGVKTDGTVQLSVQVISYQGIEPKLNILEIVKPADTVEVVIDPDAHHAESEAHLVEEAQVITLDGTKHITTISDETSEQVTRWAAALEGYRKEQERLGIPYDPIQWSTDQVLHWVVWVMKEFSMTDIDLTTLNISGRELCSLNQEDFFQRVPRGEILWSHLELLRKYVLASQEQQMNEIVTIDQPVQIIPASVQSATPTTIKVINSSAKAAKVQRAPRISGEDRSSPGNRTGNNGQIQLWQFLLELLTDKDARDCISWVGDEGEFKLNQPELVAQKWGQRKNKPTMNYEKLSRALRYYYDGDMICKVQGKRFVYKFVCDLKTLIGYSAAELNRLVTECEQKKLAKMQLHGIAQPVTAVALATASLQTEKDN
The conditions noted are these: protein: recombinant; tags: N-terminal GST; dsDNA, one strand shown. In a few lines: as §1

A further experiment has as its target T4, ERG (Homo sapiens, UniProt P11308 1-479).
T4 sequence: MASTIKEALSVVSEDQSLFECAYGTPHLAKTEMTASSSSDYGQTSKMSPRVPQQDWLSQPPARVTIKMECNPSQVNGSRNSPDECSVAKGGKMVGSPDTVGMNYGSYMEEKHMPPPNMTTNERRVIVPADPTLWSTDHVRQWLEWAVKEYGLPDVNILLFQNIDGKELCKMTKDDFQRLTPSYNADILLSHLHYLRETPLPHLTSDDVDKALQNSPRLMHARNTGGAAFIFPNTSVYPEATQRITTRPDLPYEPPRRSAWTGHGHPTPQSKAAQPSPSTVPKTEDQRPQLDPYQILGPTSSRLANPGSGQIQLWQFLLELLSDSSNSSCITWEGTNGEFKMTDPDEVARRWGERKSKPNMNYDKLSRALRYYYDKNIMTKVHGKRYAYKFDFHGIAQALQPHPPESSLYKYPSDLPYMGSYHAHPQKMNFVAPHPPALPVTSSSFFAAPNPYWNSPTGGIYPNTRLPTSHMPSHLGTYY
The following applies: protein: recombinant; tags: N-terminal GST; dsDNA, one strand shown. The gist of the method:
as §1

A further experiment has as its target ELF1 (Homo sapiens, UniProt P32519 1-619). The conditions noted are these: protein: recombinant; tags: N-terminal GST; dsDNA, one strand shown. The gist of the method:
as §1

The target of another experiment is T5, EHF (Homo sapiens, UniProt Q9NZC4 1-300).
T5 sequence: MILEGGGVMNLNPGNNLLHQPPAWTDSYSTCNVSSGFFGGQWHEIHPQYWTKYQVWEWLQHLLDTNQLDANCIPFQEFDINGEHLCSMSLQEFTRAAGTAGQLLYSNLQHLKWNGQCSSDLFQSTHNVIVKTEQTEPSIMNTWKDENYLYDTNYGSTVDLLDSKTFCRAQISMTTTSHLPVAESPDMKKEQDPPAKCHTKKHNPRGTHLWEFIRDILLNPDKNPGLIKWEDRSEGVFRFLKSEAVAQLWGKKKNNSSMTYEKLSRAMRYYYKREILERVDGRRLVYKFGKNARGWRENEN
The following applies: protein: recombinant; tags: N-terminal GST; dsDNA, one strand shown. The gist of the method: as §1

A further experiment addresses SPI1 (Homo sapiens, UniProt P17947 1-270). The following applies: protein: recombinant; tags: N-terminal GST; dsDNA, one strand shown. The gist of the method: as §1
In another experiment the target is SPIB (Homo sapiens, UniProt Q01892 1-262). The conditions noted are these: protein: recombinant; tags: N-terminal GST; dsDNA, one strand shown. In a few lines:
as §1

A further experiment has as its target T6, ELK3 (Homo sapiens, UniProt P41970 1-407).
T6 sequence: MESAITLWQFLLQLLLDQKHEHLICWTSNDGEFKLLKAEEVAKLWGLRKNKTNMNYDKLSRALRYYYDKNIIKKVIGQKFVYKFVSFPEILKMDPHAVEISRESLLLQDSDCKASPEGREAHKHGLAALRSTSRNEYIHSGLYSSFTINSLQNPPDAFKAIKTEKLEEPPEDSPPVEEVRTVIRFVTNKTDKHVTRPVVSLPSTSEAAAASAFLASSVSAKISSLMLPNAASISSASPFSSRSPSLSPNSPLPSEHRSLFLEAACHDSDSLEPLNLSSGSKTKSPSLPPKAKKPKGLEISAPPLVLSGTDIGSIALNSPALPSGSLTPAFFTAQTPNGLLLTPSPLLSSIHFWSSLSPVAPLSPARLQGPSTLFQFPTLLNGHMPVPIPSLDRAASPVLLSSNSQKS
The following applies: protein: recombinant; tags: N-terminal GST; dsDNA, one strand shown. In a few lines:
as §1

The target of another experiment is T7, FEV (Homo sapiens, UniProt Q99581 1-238).
T7 sequence: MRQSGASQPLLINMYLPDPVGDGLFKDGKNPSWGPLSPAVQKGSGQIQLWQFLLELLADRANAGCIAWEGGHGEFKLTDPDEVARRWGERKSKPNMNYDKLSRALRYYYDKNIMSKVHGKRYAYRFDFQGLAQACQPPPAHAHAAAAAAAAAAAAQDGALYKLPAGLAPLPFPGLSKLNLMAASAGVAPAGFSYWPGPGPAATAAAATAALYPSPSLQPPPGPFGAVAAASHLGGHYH
The conditions noted are these: protein: recombinant; tags: N-terminal GST; dsDNA, one strand shown. In a few lines: as §1

A further experiment concerns the target ETV5 (Homo sapiens, UniProt P41161 1-510). The following applies: protein: recombinant; tags: N-terminal GST; dsDNA, one strand shown. In a few lines: as §1
For the next experiment, the target named is HSF1 (Homo sapiens, UniProt Q00613 1-529). The conditions noted are these: protein: recombinant; tags: N-terminal GST; chain copies: 3; dsDNA, one strand shown. In a few lines:
as §1

The next experiment deals with T8, SPIC (Homo sapiens, UniProt Q8N5J4 1-248).
T8 sequence: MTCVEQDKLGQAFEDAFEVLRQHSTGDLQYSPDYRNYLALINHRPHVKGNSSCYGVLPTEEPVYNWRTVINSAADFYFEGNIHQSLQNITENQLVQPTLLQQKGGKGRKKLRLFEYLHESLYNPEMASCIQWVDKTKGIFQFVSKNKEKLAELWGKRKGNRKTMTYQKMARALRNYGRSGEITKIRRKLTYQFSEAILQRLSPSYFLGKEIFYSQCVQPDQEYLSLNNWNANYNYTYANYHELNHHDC
The conditions noted are these: protein: recombinant; tags: N-terminal GST; dsDNA, one strand shown. The gist of the method:
as §1

A further experiment deals with ELF4 (Homo sapiens, UniProt Q99607 1-663). The following applies: protein: recombinant; tags: N-terminal GST; dsDNA, one strand shown. The gist of the method: as §1
ELF4, sequence (Q99607 whole entry): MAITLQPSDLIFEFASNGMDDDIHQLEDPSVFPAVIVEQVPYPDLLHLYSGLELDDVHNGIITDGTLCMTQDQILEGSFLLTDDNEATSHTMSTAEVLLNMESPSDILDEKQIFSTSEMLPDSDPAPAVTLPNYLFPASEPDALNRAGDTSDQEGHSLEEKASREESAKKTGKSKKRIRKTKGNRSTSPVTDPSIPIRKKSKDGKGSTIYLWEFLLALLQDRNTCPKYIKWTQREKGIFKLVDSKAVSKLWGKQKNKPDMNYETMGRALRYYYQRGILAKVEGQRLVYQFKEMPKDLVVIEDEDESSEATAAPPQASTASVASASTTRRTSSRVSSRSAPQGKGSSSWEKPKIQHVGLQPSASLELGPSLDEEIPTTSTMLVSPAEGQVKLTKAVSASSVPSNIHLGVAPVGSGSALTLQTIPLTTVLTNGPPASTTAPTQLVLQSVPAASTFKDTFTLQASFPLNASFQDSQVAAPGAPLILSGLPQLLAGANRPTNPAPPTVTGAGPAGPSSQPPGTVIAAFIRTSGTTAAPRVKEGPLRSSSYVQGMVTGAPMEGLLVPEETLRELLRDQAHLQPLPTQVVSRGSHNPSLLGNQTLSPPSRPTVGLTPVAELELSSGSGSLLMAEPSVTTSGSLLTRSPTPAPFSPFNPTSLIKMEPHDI
A further experiment has as its target T9, ELK4 (Homo sapiens, UniProt P28324-2 1-405).
T9 sequence: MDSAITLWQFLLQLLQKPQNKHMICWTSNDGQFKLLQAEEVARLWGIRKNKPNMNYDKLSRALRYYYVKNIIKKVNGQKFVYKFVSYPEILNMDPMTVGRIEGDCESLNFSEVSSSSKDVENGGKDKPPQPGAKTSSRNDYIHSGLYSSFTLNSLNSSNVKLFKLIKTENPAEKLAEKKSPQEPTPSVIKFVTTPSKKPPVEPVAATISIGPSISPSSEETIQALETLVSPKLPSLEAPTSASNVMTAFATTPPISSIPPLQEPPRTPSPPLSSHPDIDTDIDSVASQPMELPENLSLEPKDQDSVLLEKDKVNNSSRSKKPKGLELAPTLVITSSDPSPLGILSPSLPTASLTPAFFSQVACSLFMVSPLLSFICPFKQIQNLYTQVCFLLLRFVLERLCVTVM
The following applies: protein: recombinant; tags: N-terminal GST; dsDNA, one strand shown. The gist of the method:
as §1

In another experiment the target is T10, ETV2 (Homo sapiens, UniProt O00321 1-342).
T10 sequence: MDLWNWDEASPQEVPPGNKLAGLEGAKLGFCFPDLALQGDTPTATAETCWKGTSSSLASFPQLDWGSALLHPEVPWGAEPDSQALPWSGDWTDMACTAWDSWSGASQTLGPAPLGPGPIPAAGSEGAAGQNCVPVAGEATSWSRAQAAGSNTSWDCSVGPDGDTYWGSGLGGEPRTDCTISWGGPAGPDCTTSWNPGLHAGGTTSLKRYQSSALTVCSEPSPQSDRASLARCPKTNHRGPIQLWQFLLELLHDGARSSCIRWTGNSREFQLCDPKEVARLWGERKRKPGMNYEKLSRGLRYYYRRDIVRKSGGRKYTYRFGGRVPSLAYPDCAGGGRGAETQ
The conditions noted are these: protein: recombinant; tags: N-terminal GST; dsDNA, one strand shown. The gist of the method: as §1

Another experiment has as its target T11, ELF3 (Homo sapiens, UniProt P78545 1-371).
T11 sequence: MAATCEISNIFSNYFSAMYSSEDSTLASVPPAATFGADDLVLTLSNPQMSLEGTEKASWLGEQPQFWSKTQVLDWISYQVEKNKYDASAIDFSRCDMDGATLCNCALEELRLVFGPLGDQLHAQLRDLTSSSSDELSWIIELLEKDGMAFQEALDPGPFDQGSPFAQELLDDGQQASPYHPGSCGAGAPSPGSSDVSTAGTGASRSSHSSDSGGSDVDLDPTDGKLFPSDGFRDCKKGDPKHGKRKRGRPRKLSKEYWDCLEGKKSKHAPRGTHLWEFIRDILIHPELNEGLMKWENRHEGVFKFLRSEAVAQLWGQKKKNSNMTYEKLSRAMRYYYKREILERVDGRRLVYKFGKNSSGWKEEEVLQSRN
The following applies: protein: recombinant; tags: N-terminal GST; dsDNA, one strand shown. The gist of the method: as §1

The target in a further experiment is ETV1 (Homo sapiens, UniProt P50549 1-477). The conditions noted are these: protein: recombinant; tags: N-terminal GST; dsDNA, one strand shown. The gist of the method:
as §1

ETV5, sequence (P41161 whole entry): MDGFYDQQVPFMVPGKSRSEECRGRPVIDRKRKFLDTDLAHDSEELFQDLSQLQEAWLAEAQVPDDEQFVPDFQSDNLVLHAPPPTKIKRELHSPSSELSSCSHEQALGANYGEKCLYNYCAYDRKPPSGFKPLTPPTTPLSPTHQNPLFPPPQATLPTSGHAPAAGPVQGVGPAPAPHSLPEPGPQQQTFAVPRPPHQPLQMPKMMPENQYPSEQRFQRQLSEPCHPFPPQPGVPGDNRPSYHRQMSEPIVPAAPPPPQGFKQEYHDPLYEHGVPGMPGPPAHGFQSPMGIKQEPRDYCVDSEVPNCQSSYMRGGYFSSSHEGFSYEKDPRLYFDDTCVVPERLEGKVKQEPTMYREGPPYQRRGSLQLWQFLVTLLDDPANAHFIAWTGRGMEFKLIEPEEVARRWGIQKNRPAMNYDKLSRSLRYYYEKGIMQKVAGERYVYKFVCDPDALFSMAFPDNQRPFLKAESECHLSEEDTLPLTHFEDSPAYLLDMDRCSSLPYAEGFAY
SPIB, sequence (Q01892 whole entry): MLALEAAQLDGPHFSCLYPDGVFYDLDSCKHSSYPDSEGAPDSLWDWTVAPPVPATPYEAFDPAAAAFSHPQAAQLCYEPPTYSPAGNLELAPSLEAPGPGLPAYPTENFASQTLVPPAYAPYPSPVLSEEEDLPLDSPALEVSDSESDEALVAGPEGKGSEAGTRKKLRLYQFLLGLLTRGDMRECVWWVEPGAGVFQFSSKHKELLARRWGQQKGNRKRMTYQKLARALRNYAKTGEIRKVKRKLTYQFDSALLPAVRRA
ETV1, sequence (P50549 whole entry): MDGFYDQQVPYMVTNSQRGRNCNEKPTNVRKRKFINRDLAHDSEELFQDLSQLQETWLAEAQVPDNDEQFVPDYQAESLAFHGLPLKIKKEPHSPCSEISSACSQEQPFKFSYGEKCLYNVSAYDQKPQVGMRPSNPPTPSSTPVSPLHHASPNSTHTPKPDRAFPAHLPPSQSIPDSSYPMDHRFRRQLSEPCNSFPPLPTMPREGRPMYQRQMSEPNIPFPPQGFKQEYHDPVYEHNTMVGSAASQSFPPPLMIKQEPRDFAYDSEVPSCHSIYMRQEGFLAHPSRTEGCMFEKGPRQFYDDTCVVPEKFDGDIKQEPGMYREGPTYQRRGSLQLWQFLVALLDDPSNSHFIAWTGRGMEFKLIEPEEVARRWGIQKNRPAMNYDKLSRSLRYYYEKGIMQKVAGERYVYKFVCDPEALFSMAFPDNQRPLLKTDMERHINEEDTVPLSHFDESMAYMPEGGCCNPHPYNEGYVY
HSF1, sequence (Q00613 whole entry): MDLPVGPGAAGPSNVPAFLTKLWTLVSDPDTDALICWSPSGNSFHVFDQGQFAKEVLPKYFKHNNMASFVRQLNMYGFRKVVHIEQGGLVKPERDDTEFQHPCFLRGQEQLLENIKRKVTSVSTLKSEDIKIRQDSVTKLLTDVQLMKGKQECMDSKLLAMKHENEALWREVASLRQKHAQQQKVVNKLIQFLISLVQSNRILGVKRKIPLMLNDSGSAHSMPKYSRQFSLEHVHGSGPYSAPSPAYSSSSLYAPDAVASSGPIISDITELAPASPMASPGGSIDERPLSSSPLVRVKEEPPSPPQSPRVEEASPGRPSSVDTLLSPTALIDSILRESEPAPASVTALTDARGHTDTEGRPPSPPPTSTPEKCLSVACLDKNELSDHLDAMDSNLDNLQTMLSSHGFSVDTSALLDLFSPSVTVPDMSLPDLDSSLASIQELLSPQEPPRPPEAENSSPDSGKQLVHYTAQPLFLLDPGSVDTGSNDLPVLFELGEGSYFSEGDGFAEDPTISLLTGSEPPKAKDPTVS
ELF1, sequence (P32519 whole entry): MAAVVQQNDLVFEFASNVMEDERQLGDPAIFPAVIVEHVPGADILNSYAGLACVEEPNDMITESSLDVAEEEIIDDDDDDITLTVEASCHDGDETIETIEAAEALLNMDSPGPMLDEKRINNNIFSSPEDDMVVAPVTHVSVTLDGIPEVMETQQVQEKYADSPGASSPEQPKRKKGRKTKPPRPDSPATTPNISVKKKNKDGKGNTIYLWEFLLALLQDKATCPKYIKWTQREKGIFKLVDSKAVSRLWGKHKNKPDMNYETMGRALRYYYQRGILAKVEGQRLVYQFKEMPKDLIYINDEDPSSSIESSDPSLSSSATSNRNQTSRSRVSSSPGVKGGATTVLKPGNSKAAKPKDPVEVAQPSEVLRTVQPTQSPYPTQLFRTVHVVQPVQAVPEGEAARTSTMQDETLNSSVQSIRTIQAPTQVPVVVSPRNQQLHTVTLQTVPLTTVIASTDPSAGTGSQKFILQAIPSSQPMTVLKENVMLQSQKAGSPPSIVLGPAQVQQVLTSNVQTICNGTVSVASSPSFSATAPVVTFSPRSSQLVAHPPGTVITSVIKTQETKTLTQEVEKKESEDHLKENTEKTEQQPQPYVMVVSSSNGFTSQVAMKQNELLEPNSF

For ATGTGC, the binding signal is 1.05 fold enrichment (6-mer frequency, TF over GST control) in the experiment with FLI1; 1.1 fold enrichment (6-mer frequency, TF over GST control) with ELK1; 1.1 fold enrichment (6-mer frequency, TF over GST control) with GABPA; 1.14 fold enrichment (6-mer frequency, TF over GST control) in the experiment with ERG; 1.19 fold enrichment (6-mer frequency, TF over GST control) with ELF1; 1.05 fold enrichment (6-mer frequency, TF over GST control) with EHF. Also, the binding signal with SPI1 is 1.06 fold enrichment (6-mer frequency, TF over GST control); with SPIB it was 1.15 fold enrichment (6-mer frequency, TF over GST control); with ELK3 it was 1.09 fold enrichment (6-mer frequency, TF over GST control); with FEV, 1.16 fold enrichment (6-mer frequency, TF over GST control); in the experiment with ETV5, 1.16 fold enrichment (6-mer frequency, TF over GST control); with HSF1 it was 1.02 fold enrichment (6-mer frequency, TF over GST control). For the same sequence, the binding signal with SPIC is 1.17 fold enrichment (6-mer frequency, TF over GST control); in the experiment with ELF4, 1.17 fold enrichment (6-mer frequency, TF over GST control); with ELK4, 1.21 fold enrichment (6-mer frequency, TF over GST control); in the experiment with ETV2, 1.11 fold enrichment (6-mer frequency, TF over GST control); in the experiment with ELF3 it was 1.1 fold enrichment (6-mer frequency, TF over GST control); with ETV1 it was 1.05 fold enrichment (6-mer frequency, TF over GST control).
